Only some compounds are listed: those with a hit (about 14% of all), similar ones and a draw of the others.
CHX counter: affects cycloheximide protein synthesis inhibition readout, counter-screen; max response, %; cell reporter, cycloheximide protein synthesis inhibition counterscreen; 300,000 compounds, 12% hits; in the data active means max response mostly above about 13%, no sharp cut-off; inactive means mostly below about 14%; further: read at 38.3 µM for the half of the compounds with a filed dose
Shiga toxin inh: inhibitors of Shiga toxin in Vero cells; Vero cells, Shiga toxin protein synthesis inhibition reporter; AID 2315; inhibition, % at 38.7 µM; 290,000 compounds, 9.2% hits; in the data active means inhibition mostly above about 28%, no sharp cut-off; inactive means mostly below about 43%
NS1 inh: inhibitors of influenza NS1 protein function; Potency, µM (series often up to 46.1 µM); 270,000 compounds, 0.4% hits; AID 2326; calls by dose curve; further: actives are rising curves; nearly all actives have a fitted effect of over 50% in size
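Recovery from NS1-induced slow growth read by OD600 in budding yeast switched to galactose assay medium (pH 6.0, -URA) at 1:100 dilution. Compound 23 nl per well; the matching strain lacking NS1 serves as control.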
FBPA Giardia inh: Giardia lamblia aldolase inhibition; purified Giardia FBPA; A8B2U2; 290,000 compounds, 0.71% hits; Potency, µM (doses to about 59.6 µM), hits mostly inhibitors; further: nearly all actives have a fitted effect of over 55% in size
Target sequence (A8B2U2 whole entry, looked up): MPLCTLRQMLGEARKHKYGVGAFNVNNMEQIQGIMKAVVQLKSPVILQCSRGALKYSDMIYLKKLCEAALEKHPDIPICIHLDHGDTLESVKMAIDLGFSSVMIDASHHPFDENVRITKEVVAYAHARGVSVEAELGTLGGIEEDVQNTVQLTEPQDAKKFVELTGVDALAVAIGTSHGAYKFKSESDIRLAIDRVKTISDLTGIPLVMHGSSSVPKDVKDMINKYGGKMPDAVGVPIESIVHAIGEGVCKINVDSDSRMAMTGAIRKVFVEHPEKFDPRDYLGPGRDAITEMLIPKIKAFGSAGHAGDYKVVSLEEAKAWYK
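40 nM FBPA preincubated 10 min at RT with compound (up to 57.5 uM final), then substrate plus GAPDH/TPI/NAD/arsenate coupling and diaphorase/resazurin added. Fluorescence read after 20 min at RT, 525/598 nm.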
LmPK inhibitor: LmPK (Leishmania mexicana) enzyme inhibition; Q27686; purified LmPK, Kinase-Glo ATP luminescence, 1 h; Potency, µM (series often up to 57.5 µM), usual class: inhibitors; 290,000 compounds, 0.37% hits; AID 1721
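Kinase-Glo luminescence read after 1 h RT reaction of 0.1 nM LmPK with 0.5 mM PEP and 0.1 mM ADP. Activity scaled between uninhibited and enzyme-free controls.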
Of the large screens only hits and unclear results are named; the others gave an inactive call. Unless noted, the call rests on the fitted dose curve; in most records, active means well fitted curve in the direction sought with a large enough effect; inconclusive means small, poorly fitted or top-dose-only effect, or another doubt; inactive means no such curve, though single readings can be large; an effect the other way counts as inactive or inconclusive.

CNC(=S)Nc1cccc(-c2cnc3ccccc3n2)c1	CHX counter 26.1, Shiga toxin inh 57.9
COCC(=O)Nc1ccc(C)c(Cl)c1	none
Cc1ccc(C)c(N2C(=O)CC(Cc3ccc(Br)cc3)C2=O)c1 (configuration not stated)	none (no result: Shiga toxin inh)
CN(C)S(=O)(=O)c1ccc(N2CCCC2)c(C(=O)Nc2nc3ccccc3s2)c1	Shiga toxin inh 47, NS1 inh inconclusive
CC(=O)Oc1oc(-c2ccccc2)nc1C=Nc1ccccc1	none (no result: FBPA Giardia inh)
COc1ccc(C(=O)CC(=O)C(=O)Nc2ccccc2OC)cc1	none
Cc1ccc(C(=O)Nc2nnc(-c3ccco3)o2)cc1	CHX counter 43.8, LmPK inhibitor inconclusive
Brc1ccccc1-c1nc(-c2ccccc2)no1	CHX counter 55, Shiga toxin inh 79, LmPK inhibitor inconclusive
CCc1ccc(-c2nc(CS(=O)CC(=O)NCc3cccnc3)c(C)o2)cc1 (configuration not stated)	CHX counter 18, NS1 inh inconclusive
COc1ccccc1Nc1ncnc2c1c(C)c(C)n2CCO	CHX counter 42.1, Shiga toxin inh 60.8
CCOc1ccc2nc(NC(=O)c3cccnc3)sc2c1	CHX counter 75, Shiga toxin inh 122
Cc1ccc(C)c(NC(=O)c2ccc3ccccc3n2)c1	CHX counter 30
C=C(C)C(=O)OCC1CN2C(CCC(C)C2c2ccc(Br)cc2)C(=O)O1 (configuration not stated)	none (no result: CHX counter, Shiga toxin inh, NS1 inh, LmPK inhibitor)
COc1ccc2c(=O)c(-c3ccc4c(c3)OCO4)coc2c1	CHX counter 67.9, Shiga toxin inh 75.6, LmPK inhibitor inconclusive
COc1ccccc1NC(=O)CCC(=O)Nc1ccccc1OC	none
COc1ccc(C(=O)Nn2cnc3ccccc3c2=O)c(OC)c1	CHX counter 25.6, Shiga toxin inh 39.0
Cc1cccc(C(=O)OCC(=O)c2cccc(Br)c2)c1O	none (no result: FBPA Giardia inh)
O=C(NNC(=O)C1CC1c1ccccc1)Nc1ccccc1 (configuration not stated)	none
CCn1cc([N+](=O)[O-])c(C(=O)N2N=C(c3ccc4ccccc4c3)CC2c2ccccc2O)n1 (configuration not stated)	CHX counter 34, Shiga toxin inh 27, NS1 inh inconclusive
O=C(Nc1ccc(N2CCOCC2)c(Cl)c1)c1c(F)c(F)c(F)c(F)c1F	none
Cc1ccc(CNS(=O)(=O)c2ccccc2[N+](=O)[O-])cc1	CHX counter 29
Cc1ccc(Sc2ccc(NC(=O)CCl)cc2)cc1C	CHX counter 11, Shiga toxin inh 18
NNC(=O)c1ccc(Cn2cc(Cl)cn2)cc1	none
CC(C)(C)c1cc(C(=O)N2CCc3ccccc3C2)ccn1	none
Cc1ccc(C(=O)Nc2cccc(C(=O)N/N=C/c3ccccc3F)c2)cc1	CHX counter 47, Shiga toxin inh 72
Cc1[nH][nH]c(=O)c1C(c1ccc(-c2ccccc2C(=O)O)o1)c1c(C)[nH][nH]c1=O	FBPA Giardia inh 7.92µM (no result: NS1 inh)
O=C(CCc1nnc(C2(c3ccc(Cl)cc3)CCC2)o1)N1CCCC1	CHX counter 25, Shiga toxin inh 75
COc1cc2c(cc1OC)-c1cc3nc4ccccc4nc3n1C(C)(C)C2	none (no result: CHX counter, Shiga toxin inh, NS1 inh, LmPK inhibitor)
Cc1ccc(NC(=O)c2ccc3c(c2)OCO3)cc1Cl	CHX counter 45, Shiga toxin inh 90
CCOc1nc(-c2ccncc2)nc2ccccc12	none
COc1ccccc1C(=O)NC1CCN(C(=O)Nc2ccc(C)cc2)CC1	none
COc1ccccc1/C=N/NC(=O)c1ccc2c(c1)OCO2	CHX counter 24, Shiga toxin inh 81
c1ccc(Cc2ccc(OCCN3CCOCC3)cc2)cc1	CHX counter 21, Shiga toxin inh 55, FBPA Giardia inh inconclusive
O=C(NCCCCCCNC(=O)c1ccccc1O)c1ccccc1O	none
COc1ccc(NC(=O)c2ccc(CN3CCN(c4ccccc4)CC3)cc2)cc1	none
COc1cc(C(CC(=O)Nc2ccc(Cl)cn2)N2Cc3ccccc3C2=O)cc(OC)c1OC (configuration not stated)	none
O=C(Nc1cc2c(cc1Cl)OCCCO2)c1ccc(F)cc1	CHX counter 89.1, Shiga toxin inh 113.8
COc1ccc(OC)c(S(=O)(=O)N2CCC(NC(=O)c3ccccc3)CC2)c1	none
COc1ccc(/C=N/NC(=O)CSc2ccccc2)cc1OC	CHX counter 14
O=C(c1cc(-c2ccc(F)cc2)no1)N1CCN(Cc2ccc3c(c2)OCO3)CC1	none
COCC(=O)N1CCC2(CC1)CCN(C(=O)Nc1cccc(C#N)c1)CC2	none (no result: CHX counter, Shiga toxin inh, NS1 inh, LmPK inhibitor)
CC(C(=O)NC1C=CS(=O)(=O)C1)N1C(=O)/C(=C/c2cccc(Cl)c2)SC1=S (configuration not stated)	none (no result: FBPA Giardia inh)
O=C1NC(=O)N(c2ccc(Cl)cc2)C(=O)/C1=C/c1coc2ccc(O)cc2c1=O	none
Cc1onc(-c2ccccc2Cl)c1C(=O)N1CCc2ccccc2C1	none
CN1/C(=C\C(=O)c2cccs2)C(C)(C)c2ccccc21	CHX counter 25
O=C(O)CNCCc1ccccc1	none (no result: CHX counter, Shiga toxin inh, FBPA Giardia inh, LmPK inhibitor)
CCCCSc1nnc(-c2ccc(C)cc2)n1C	CHX counter 40.0, Shiga toxin inh 103.5 (no result: FBPA Giardia inh)
